Results from the supplement of paper PMC8728848.
The sample as a whole holds a higher share of the strongest signals than the screen did.

Experiments:
Test in all cases: glycan array binding signal (z-score within array); higher = stronger binding
Details in all cases: glycan notation: IUPAC condensed, linker removed
[1] = target: GlcNAc(b1-2)[GlcNAc(b1-4)]Man(a1-3)[GlcNAc(b1-4)][GlcNAc(b1-2)Man(a1-6)]Man(b1-4)GlcNAc(b1-4)GlcNAc
In short: (§1)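 Glycan array data came from 3228 arrays in the Consortium for Functional Glycomics database, and only arrays with an available protein sequence were kept. Glycan names were put into IUPAC-condensed notation, and columns mapping to the same glycan were averaged. The binding signal is a within-array Z-score, averaged across arrays of one protein sequence run at different concentrations or buffers and across linkers. A negative Z-score can be read as non-binding.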

[2] = target: GlcNAc(b1-3)Gal(b1-4)Glc
In short: as §1

[3] = target: GlcNAc(b1-3)Gal(b1-4)GlcNAc(b1-6)[Gal(b1-3)]GalNAc
In short: as §1

[4] = target: GlcNAc(b1-4)GlcNAc(b1-4)GlcNAc(b1-4)GlcNAc(b1-4)GlcNAc(b1-4)GlcNAc
In short: as §1

[5] = target: Man(b1-4)GlcNAc
In short: as §1

[6] = target: Neu5Ac(a2-3)Gal(b1-3)GalNAc
In short: as §1

[7] = target: Neu5Ac(a2-3)Gal(b1-4)Glc
In short: as §1

[8] = target: Neu5Ac(a2-3)Gal(b1-4)GlcNAc(b1-3)Gal(b1-3)GlcNAc
In short: as §1

[9] = target: Neu5Ac(a2-3)Gal(b1-4)[Fuc(a1-3)]GlcNAc
In short: as §1

[10] = target: Neu5Ac(a2-6)Gal(b1-4)GlcNAc(b1-3)Gal(b1-4)GlcNAc(b1-2)Man(a1-3)[Neu5Ac(a2-6)Gal(b1-4)GlcNAc(b1-3)Gal(b1-4)GlcNAc(b1-2)Man(a1-6)]GalNAc
In short: as §1

[11] = target: Neu5Ac(a2-8)Neu5Ac(a2-8)Neu5Ac
In short: as §1

[12] = target: Neu5Ac(a2-8)Neu5Gc(a2-3)Gal(b1-4)GlcNAc
In short: as §1

[13] = target: Neu5Gc(a2-6)GalNAc
In short: as §1

B1: Sebin2 (Coprinopsis cinerea), A8PE78 (protein)
chain: MTTPFYAYCHNVQDDNTWRLGLVFANRSTADEWWRAISEATSSIPITKSITRVTPQYYTHDIRVWNMYNFFVDGNIKSISDKFRGRLFITLEYDRSGRGVSVFPPLHIVDHVSGNWYYIRSKTAPHLFWFYDETRNAIYASKEKRTRFKVSIRNPSPQTPKDAIMINSDDVVIHIKESLYVGVDSYLGHIIPTRAYRTFKFGELEGGAIAGIEVAENAEERCSSTFDGASLYFVGPDSSSPGEPWELV
With B1 the “glycan array binding signal (z-score)” value [1] was 2.76, the “glycan array binding signal (z-score)” value [2] was -0.04 and the “glycan array binding signal (z-score)” value [3] was -0.253. The “glycan array binding signal (z-score)” value [4] was -0.328, the “glycan array binding signal (z-score)” value [5] was -0.209 and the “glycan array binding signal (z-score)” value [6] was 6.35. The “glycan array binding signal (z-score)” value [7] was 8.35, the “glycan array binding signal (z-score)” value [8] was 0.2 and the “glycan array binding signal (z-score)” value [9] was -0.437. The “glycan array binding signal (z-score)” value [10] was -0.35, the “glycan array binding signal (z-score)” value [11] was 0.72 and the “glycan array binding signal (z-score)” value [12] was -0.304. The “glycan array binding signal (z-score)” value [13] was -0.242.
